Sampled rows, rich in hits. Any-hit rate of the full collection: about 22%.
Pf growth 48h: inhibits P. falciparum growth in the first generation, 48 h. P. falciparum luciferase growth in erythrocytes, 48 h. Potency, µM (series often up to 28.7 µM), without a hit: at the top dose activity change, negative = inhibition, actives largely listed as inhibitors. 310,000 compounds, 5.9% hits; further: potency means the concentration at half of the fitted maximal effect; on the % scale 0 is the no-effect control and ±100 the full control effect
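Erythrocytes infected with P. falciparum carrying an integrated firefly luciferase reporter (2% hematocrit, 0.1% parasitemia final) were exposed to compounds in RPMI 1640 with 0.5% Albumax at 37 C, 5% CO2. Growth inhibition was scored as reduced luminescence.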
LmPK inhibitor: blocks Leishmania mexicana pyruvate kinase activity; 290,000 compounds, 0.37% hits; purified LmPK, Kinase-Glo ATP luminescence, 1 h; Potency, µM (series often up to 57.5 µM), for the others: at the highest dose activity change, negative = inhibition, most hits filed as inhibitors; further: potency means the concentration at half of the fitted maximal effect; on the % scale 0 is the no-effect control and ±100 the full control effect
Target sequence (Q27686 whole entry, looked up): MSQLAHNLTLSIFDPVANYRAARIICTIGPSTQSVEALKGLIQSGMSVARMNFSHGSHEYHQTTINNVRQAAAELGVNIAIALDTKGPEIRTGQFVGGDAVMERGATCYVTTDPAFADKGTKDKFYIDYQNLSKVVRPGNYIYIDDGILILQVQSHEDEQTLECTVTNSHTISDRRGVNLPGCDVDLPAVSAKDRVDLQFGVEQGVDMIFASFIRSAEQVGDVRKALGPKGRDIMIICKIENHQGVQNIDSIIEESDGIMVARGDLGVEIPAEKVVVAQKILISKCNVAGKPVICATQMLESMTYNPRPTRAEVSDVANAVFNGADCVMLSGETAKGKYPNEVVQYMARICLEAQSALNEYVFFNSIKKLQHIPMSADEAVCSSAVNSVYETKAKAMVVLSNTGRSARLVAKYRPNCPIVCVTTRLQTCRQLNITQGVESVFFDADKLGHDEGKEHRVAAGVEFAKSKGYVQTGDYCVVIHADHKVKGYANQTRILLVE
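qHTS format; LmPK 0.1 nM; substrates PEP 0.5 mM and ADP 0.1 mM. One-hour room-temperature incubation, then coupled luciferase luminescence; 0.5 nM enzyme wells mark activation.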
Cycloheximide cs: counter-screen for Shiga toxin inhibitors: cycloheximide protein synthesis inhibition; 300,000 compounds, 12% hits; max response, %; AID 2314; cell reporter, cycloheximide protein synthesis inhibition counterscreen; in the data active means max response mostly above about 13%, no sharp cut-off; inactive means mostly below about 14%; further: read at 38.3 µM for the half of the compounds with a filed dose; 0% is about no effect
Pf growth 96h: P. falciparum growth inhibition at 96 hour, primary screen for plastid delayed-death inhibitors; Potency, µM (series often up to 28.7 µM), without a hit: at the highest dose activity change, negative = inhibition, most hits filed as inhibitors; P. falciparum luciferase reporter growth, 96 h; AID 504834; 320,000 compounds, 6.9% hits; further: potency means the concentration at half of the fitted maximal effect; on the % scale 0 is the no-effect control and ±100 the full control effect
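Two-generation exposure (96 h) targets delayed-death phenotype. Reporter parasites carrying integrated firefly luciferase, in red cells at 2% hematocrit and 0.05% parasitemia final, kept at 37 C, 5% CO2; luminescence loss indicates inhibition.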
Shiga toxin inh: inhibitors of Shiga toxin in Vero cells; Vero cells, Shiga toxin protein synthesis inhibition reporter; inhibition, % at 38.7 µM; 290,000 compounds, 9.2% hits; in the data active means inhibition mostly above about 28%, no sharp cut-off; inactive means mostly below about 43%; further: 0% is about no effect
* = called active by the depositor; ? = inconclusive; · = no result shown; [ ] = another dose, or the depositor's remark. Unless noted, the call rests on the fitted dose curve; in most records, active means well fitted inhibition curve with a large enough effect; inconclusive means small, poorly fitted or top-dose-only effect, or another doubt; inactive means no such curve, though single readings can be large or run the other way.

SMILES | Pf growth 48h | LmPK inhibitor | Cycloheximide cs | Pf growth 96h | Shiga toxin inh
CC(OC(=O)Cc1c[nH]c2ccccc12)C(=O)Nc1ccccc1F (configuration not stated) | 8% | · | · | 2% | ·
O=c1c2cc(Cl)ccc2[nH]c(=S)n1Cc1cccs1 | 13% | -1% | -2 | 13µM* | -6
COc1ccc(-c2nc3ccccc3nc2-c2ccc(OC)cc2)cc1 | ? | -2% | -4 | -36% | -2
COc1ccc(OC)c(N2Cc3ccccc3C2=N)c1 | 6% | -6% | 1 | 5.9µM* | 23
CCCCCc1ccc(-c2ccc(=O)[nH]n2)cc1 | 28% | 2% | 12 | 2% | 21
c1ccc(-c2csc(=Nc3cccnc3)n2CC2CCCO2)cc1 (configuration not stated) | ? | -5% | 7 | ? | -15
O=C(CSc1nnc(-c2ccccc2)c2ccccc12)NCCN1C(=O)CSC1=O | -13% | · | · | ? | ·
CCOC(C(=O)OCC(O)CN(CC)CC)(c1ccccc1)c1ccccc1 (configuration not stated) | 10µM* | 1% | -3 | -31% | 4
CN1CCc2c(sc3c2C(=O)NC(c2cccc(OC(=O)c4cccs4)c2)N3)C1 (configuration not stated) | 116% | -2% | 45* | ? | 70*
COc1ccc(CC(NC(C)=O)C(=O)N2CCN(C(=O)Nc3ccc(Cl)cc3)CC2)cc1OC (configuration not stated) | 10% | -1% | 14* | 1% | 44
Cc1cc(N2CCOCC2)nc2ccc(NC(=O)CCC(=O)N3CCN(c4cccc(C(F)(F)F)c4)CC3)cc12 | 4.7µM* | 1% | 28* | 0% | 67*
COc1ccc(-c2cc(=O)oc3cc(OCC(=O)N(C)C)ccc23)cc1 | ? | 1% | -4 | 10µM* | -10
CC1C/C(=N/Nc2ccc([N+](=O)[O-])cc2[N+](=O)[O-])CC(C)(C)C1 (configuration not stated) | 10µM* | 1% | -2 | ? | -4
O=S(=O)(/N=C(/Nc1ccccn1)c1ccc(Cl)cc1)c1ccc(Cl)cc1 | 33% | 3% | 49* | ? | 20
O=C(NC1CCN(S(=O)(=O)c2ccccc2F)CC1)c1cccnc1 | -8% | -2% | -2 | 0% | -4
CC(=O)N1CCN(Cc2nc3cc(NC(=O)NC4CCCCC4)ccc3n2C)CC1 | -26% | -1% | -2 | 16% | 24
O=C(Nc1cccc(/C=C/c2nc3ccccc3c(=O)[nH]2)c1)c1ccccc1Cl | 4% | -2% | 11* | 3% | 39
COc1cc(OC)cc(C(=O)NCC2CCCN(C(=O)c3csc(C(C)C)n3)C2)c1 (configuration not stated) | 6% | 2% | 21* | 6% | -8
S=c1[nH]nc(-c2ccccc2)n1C1C=CCCC1 (configuration not stated) | · | 2.5µM* | -3 | ? | 19
O=C(O)c1ccc(S(=O)(=O)N[C@H](Cc2ccc(O)cc2)C(=O)O)cc1 | 4% | · | -7 | 9% | 16
COc1ccccc1C(CNC(=O)c1ccc(-c2ccccc2Cl)o1)N1CCCC1 (configuration not stated) | 15µM* | · | · | 10µM* | ·
CC(C)(C)NC(=O)C(c1c[nH]c2ccccc12)N(C(=O)Cn1nnc(-c2ccc(Cl)cc2)n1)c1ccccc1F (configuration not stated) | ? | -2% | 3 | 30% | 4
Cc1c(NC(=O)C(C)OC(=O)[C@@H](NC(=O)c2ccccc2)C(C)C)c(=O)n(-c2ccccc2)n1C (some centres not stated) | 1% | 6% | -3 | ? | 5
CC1CC(C)CN(C(=O)COC(=O)c2ccc(Cl)nc2)C1 (configuration not stated) | -12% | · | · | 15% | ·
CNC(=S)N(Cc1cc2ccc(OC)cc2[nH]c1=O)CC1CCCO1 (configuration not stated) | -23% | -1% | -4 | 13µM* | 9
SMILES | Pf growth 48h | LmPK inhibitor | Cycloheximide cs | Pf growth 96h | Shiga toxin inh
C=CCOc1ccccc1/C=N/NC(=O)c1ccc(Cl)cc1Cl | 4% | 4% | 8 | -9% | 16
Cc1cccc(C(C(=O)NC2CCCC2)N(C(=O)c2csnn2)C2CCCC2)c1 (configuration not stated) | ? | 0% | 5 | ? | -11
C#CCOCCOCCOCCNc1nc(N2CCN(C(=O)CCCCCCCCCCNC(=O)[C@@H](CCSC)n3cc(CCO)nn3)CC2)nc(N2CCN(C(=O)CCCCCCCCCCNC(=O)[C@H]([C@@H](C)CC)n3cc(CCCCN=C(N)N)nn3)CC2)n1 | 1.7µM* | · | · | 0.41µM* | ·
COc1ccc(N2Cc3ccccc3C2)cc1Cl | ? | -11% | 22* | 27% | 87*
O=C(CN1CCCCC1)N/N=C/c1cc2ccccc2nc1Cl | -10% | 1%[11.5 µM] | 14 | -20% | 29
O=C(C[n+]1cc(Br)cc2ccccc21)c1ccc(Br)cc1 | -16% | 0% | 1 | ? | -17
CCOc1ccc(/C=C/C(=O)c2cc(Br)ccc(=O)c2O)cc1 | 10µM* | 4% | 9 | 9.3µM* | 9
CN(C(=O)COC(=O)c1cccnc1Nc1cccc(C(F)(F)F)c1)C1CCS(=O)(=O)C1 (configuration not stated) | 10% | 4% | -3 | -11% | -6
Cc1cccc(NC(=S)NC(=O)c2ccc(-c3ccccc3)cc2)n1 | 50% | -1% | 26* | ? | 37*
CCCC1CCC(=NNC(=O)OC(C)(C)C)CC1 (configuration not stated) | 26% | 1% | 31* | 95% | 61
COc1ccc(NC(=O)c2ccc(NC(=O)C3CC3)cc2)cc1 | -15% | 2% | -2 | -2% | 10
Cc1ccc(-c2cc(N)n(-c3ccc(F)cc3)n2)cc1 | 87% | -6% | 49* | 88% | 67*
NC(=O)CC(NC(=O)Cc1ccc(Br)cc1)c1ccc(NCCN2CCCC2)c([N+](=O)[O-])c1 (configuration not stated) | 20% | -3% | 2 | ? | 7
O=c1c(Cl)c(NCCCO)cnn1-c1nc2ccccc2[nH]1 | 348% | 14µM* | 84* | 463% | 137*
Fc1ccc(CNc2ncccn2)cc1 | 18% | -1% | 7 | -21% | 20
Cc1ncc(CO)c(/C=N/NC(=O)c2cc3c(s2)CCCC3)c1O | ? | 4% | -5 | ? | -2
NS(=O)(=O)c1ccc(CNC(=O)/C=C/c2cccc([N+](=O)[O-])c2)cc1 | 25% | 4% | -1 | 0% | -38
O=C(c1ccc([N+](=O)[O-])cc1)N1CCN(C2=NS(=O)(=O)c3ccccc32)CC1 | 2% | -7% | 1 | 28% | -5
COc1ccc(NC(=S)N/N=C/c2cccn2Cc2ccc(F)cc2Cl)cc1 | 3.7µM* | 2% | 9 | ? | 33
O=c1cc(-c2ccccc2)nc2cc(-c3ccc(Br)cc3)[nH]n12 | ? | 1% | 9 | 370% | 12

Bioassay records (PubChem BioAssay)
